The structures appear in SMILES notation. Values joined by “and” are separate entries in the source; they are usually repeats but may differ in a detail not shown here. Identical values can stand only once. The campaign covered roughly 290,000 compounds. About 27,000 (9.3%) were called active. The full list was thinned out, with actives kept by preference. Values without a mark were called inactive. No stated cut-off is given here; in the data, active means inhibition mostly above about 28% (no sharp cut-off); inactive means mostly below about 43%.

The assay is described as follows: A qHTS for Small Molecule Inhibitors of Shiga Toxin. Further: 0% is about no effect. As to conditions: Vero cells, Shiga toxin protein synthesis inhibition reporter; at 38.7 µM, stronger effect = higher value.
A word on the inhibition: it is the change of the read-out against control, counted positive when it falls. For `Cc1cc(C)nc(Nc2cc([N+](=O)[O-])ccc2C)n1`, the inhibition is -5.77%. For `COc1ccc(NC(=O)CCCC2CCCCC2)c(OC)c1` the value was 72.3% (active); for `O=C(NCc1ccco1)/C(=C/c1cccc([N+](=O)[O-])c1)NC(=O)c1ccco1`, -2.89%. As to `Cc1ccc(CNC(=O)C2CCN(S(=O)(=O)c3ccc4nc5c(c(C(=O)O)c4c3)CC(C)CC5)CC2)cc1` (stereo not given), the inhibition is 19.6%. Regarding `CSc1ncccc1C(=O)OCC(=O)N1CCOCC1`, the inhibition was -2.04%. For `COc1ccc(/C=C/C(=O)NC(=S)N2CCCC(C(N)=O)C2)cc1` (stereo not given) the value was 12.4%.

In the case of `CN(C)c1nc(Nc2ccc(Cl)c(Cl)c2)nc(N(C)C)n1`, the inhibition is -11.2%. For `O=S(=O)(NCCc1ccncc1)c1ccccc1`, the inhibition was -5.04%. With `Cc1cnc(NC(=O)c2ccccn2)s1`, the inhibition was 11.7%. On to `Cn1cccc1/C=N/NC(=O)c1ccc(OC(F)(F)C(F)F)cc1`, for which the inhibition is 33.1% (active).

For `O=C(Nc1cccc([N+](=O)[O-])c1)N1CCc2ccccc2C1`, the inhibition is 88.6% (active).

For `Cc1nn(C)c(Cl)c1CN1CCC(Oc2ccc(C(=O)N3CCCC3)cc2)CC1`, the inhibition is -30.4%. On to `COc1ccccc1N(CC(=O)Nc1ccccc1C(=O)N1CCCC1)S(C)(=O)=O`, for which the inhibition is -2.57%. `O=C(NCCCNc1ccc([N+](=O)[O-])cc1Cl)c1ccccc1F`: the inhibition is -2.91%. For `COc1ccc(COCC(O)CN2CCC(C(N)=O)CC2)cc1` (stereo not given) the value was 18.1%; for `Cn1nnnc1SCC(=O)Nc1nc2ccccc2s1`, 25.2%; for `COc1ccc(NC(=O)CC(NC(C)c2ccccc2)C(=O)O)cc1` (stereo not given), -9.37%. With `Cc1ccc(C(=O)Nc2nc(N)n(-c3ccccc3)n2)cc1` the figure was 38.4% (active); with `O=C(NC(c1ccccc1)c1ccccc1)N1CCN(CCO)CC1`, 8.02%; with `O=C(Nc1ccccc1)c1ccc2nsnc2c1`, 64.7% (active). As to `C(=N\n1cnnc1)/c1cccnc1`, the inhibition is 2.15%. For `N#Cc1ccc(CSc2nnc(-c3ccccn3)n2-c2ccc(Cl)cc2)cc1` the value was 9.81%; for `O=C(N/C(=C\c1ccc(F)cc1)C(=O)N1CCCCCC1)c1ccccc1`, -12.7%. For `CCn1c(COc2ccccc2)nnc1SCC(=O)Nc1ccc2c(c1)OCCO2` the value was 4.75%. For `CCNC(=S)NNC(=O)c1ccc2ncccc2c1` the value was 38%. Regarding `O=C(Nc1nnc(C2CC2)s1)c1ccccn1`, the inhibition is 109% (active). Take `COc1ccccc1C(=O)N/C(=C/c1ccc2c(c1)OCO2)C(=O)Nc1cccc(C(=O)O)c1`: the inhibition is -9.43%. On to `CC(NS(=O)(=O)c1ccc(Br)cc1)C(=O)NCC1CCCO1` (stereo not given), for which the inhibition was 25%. With `O=C1CC(c2ccccc2)=NN1c1ccc([N+](=O)[O-])cc1` the figure was 55% (active). On to `Nc1nnc2c(C(F)(F)F)nc3ccccc3n12`, for which the inhibition is -8.69%. With `CCN1C(=NCCc2cccnc2)N[C@@H](c2ccccc2)C(C(=O)OC)=C1C` the figure was -1.87% and -4.64%; with `CN(c1ccccc1)S(=O)(=O)c1cc(C(=O)Nc2nc3ccccc3[nH]2)ccc1Cl`, 55.5%. With `Cc1ccc(NC(=O)CNCc2ccccn2)cc1S(=O)(=O)N(C)C` the figure was 40.8%; with `Cc1cc(CO)nn1-c1ccc([N+](=O)[O-])cc1`, 12.4%; with `Cc1ccnc2nc(C(=O)Nc3nnc(-c4ccccc4)o3)nn12`, 71.9% (active). For the compound `CSc1cccc(NC(=O)C2CCCN2S(=O)(=O)c2ccc3c(c2)CCC(=O)N3)c1` (stereo not given), the inhibition is 25.9% (active). With `O=C(CN(Cc1ccccc1)C(=O)CCC(=O)Nc1ccccn1)NCCc1ccccc1` the figure was -11.7%; with `Cn1c(CSCC(=O)Nc2ccccc2)nnc1SCc1ccccc1`, 18.4%; with `CCOc1ccc(C(=O)Nc2ccncc2)cc1`, 77.7%. For `CC(=O)c1c(C)n(-c2ccc(C)cc2)c2ccc(O)cc12` the value was -16.2%; for `Cc1ccc2cc(/C=N/NC(=O)[C@@H]3CCCN3)c(Cl)nc2c1`, 54.3% (active). With `CC[C@H](C)[C@H](NC(=O)[C@H](Cc1ccc(O)cc1)NC(=O)[C@@H](NC(=O)[C@H](CCCN=C(N)N)NC(=O)[C@@H](N)CC(=O)O)C(C)C)C(=O)N[C@@H](Cc1cnc[nH]1)C(=O)N1CCC[C@H]1C(=O)N[C@@H](Cc1ccccc1)C(=O)O` the figure was 15%; with `Nc1nc(-c2ccccc2)cc(-c2ccccc2)n1`, 30.7% (active). Turning to `Nc1nc(SCC(=O)NCCN2CCOCC2)nc2sc3c(c12)CCC3`, the inhibition is 7.28%. With `CCc1ccc(-c2cc(C(=O)NCc3ccco3)c3ccccc3n2)s1` the figure was 41.4%; with `Cc1ccccc1Nc1c([N+](=O)[O-])ccc2nonc12`, -12%. With `Cc1cccc(N2CCN(S(=O)(=O)c3ccc(-c4cc(C)no4)s3)CC2C)c1` (stereo not given) the figure was -9.9%.

`O=C(/C=C/c1ccco1)Nc1ccc(Oc2ccccc2)cc1`: the inhibition is 80.2% (active). In the case of `CCc1nc(SCC(=O)Nc2ccccc2OC)n[nH]1`, the inhibition is -3.11%.

Turning to `NNC(=O)c1ccc(Cl)cc1Cl`, the inhibition is 16.2%.

`Cc1ccc2c(c1)N(CC(=O)N1CCC(C)CC1)C(=O)c1cccnc1O2`: the inhibition is 9.85%.

Turning to `Cc1cc(NC(=O)CCC(=O)N(CC(=O)NC2CCCC2)c2ccc(F)cc2)no1`, the inhibition is 29.9%.

For `COc1ccccc1OCCn1c(SCC(N)=O)nc2ccccc21`, the inhibition was -12.1%. For `O=S(=O)(c1ccc(Br)cc1)N1CCC(c2nc3ccccc3[nH]2)CC1` the value was 20.1%; for `COc1ccc(C2/C=C\CN(Cc3ccco3)C(C)C(=O)N2Cc2ccc(F)cc2)cc1` (stereo not given), -2.61%. Turning to `Clc1ncn(CCOc2ccccc2)c1Cl`, the inhibition is -16.2%. Regarding `CCn1nc(C)c(/C=N/NC(=O)Cc2ccc(Cl)cc2)c1C`, the inhibition is 81.2% (active). Turning to `COc1ccc(CN(C)C(=O)c2cc(-c3ccc(C)cc3C)nc3ccccc23)c(OC)c1OC`, the inhibition was -8.91%. For `Cc1cc(C)c(C#N)c(Nc2cccc(Br)c2)n1` the value was -8.95%; for `COC(=O)N/N=C/c1ccc(-c2ccc(Cl)c(Cl)c2)o1`, 59.7% (active).

For the origin of these results see PubChem BioAssay AID2315 (National Center for Advancing Translational Sciences (NCATS), 2010).
